Our source for the max response, negative = inhibition and Potency values is PubChem BioAssay AID720504 (National Center for Advancing Translational Sciences (NCATS), 2013).

Out of some 360,000 compounds screened, about 10,000 (2.8%) were called active. Roughly 4% stayed inconclusive and do not appear here. Many of the other results were omitted from the sample, so actives are more common in it than they were. Unmarked numbers belong to inactive results. Calls come from the whole dose curve; as a rule, active = well fitted inhibition curve with a large enough effect; inconclusive = small, poorly fitted or top-dose-only effect; inactive = flat fitted curve, though single readings scatter.
% is set by controls: 0 for no effect and ±100 for the full control effect; potency is the fitted concentration of half-maximal effect.

The target in the assay is Serine/threonine-protein kinase PLK1 (Homo sapiens) (UniProt P53350). In words: qHTS for Inhibitors of PLK1-PDB (polo-like kinase 1 - polo-box domain): Primary Screen. For max response, negative = inhibition: series mostly up to about 57 µM. Note: nearly all actives have a fitted effect of over 65% in size. Conditions: Plk1 PBD binding of FITC phosphopeptide, fluorescence polarization.
Sequence of Serine/threonine-protein kinase PLK1 (Homo sapiens) (P53350 whole entry, looked up, the tested form may be a part): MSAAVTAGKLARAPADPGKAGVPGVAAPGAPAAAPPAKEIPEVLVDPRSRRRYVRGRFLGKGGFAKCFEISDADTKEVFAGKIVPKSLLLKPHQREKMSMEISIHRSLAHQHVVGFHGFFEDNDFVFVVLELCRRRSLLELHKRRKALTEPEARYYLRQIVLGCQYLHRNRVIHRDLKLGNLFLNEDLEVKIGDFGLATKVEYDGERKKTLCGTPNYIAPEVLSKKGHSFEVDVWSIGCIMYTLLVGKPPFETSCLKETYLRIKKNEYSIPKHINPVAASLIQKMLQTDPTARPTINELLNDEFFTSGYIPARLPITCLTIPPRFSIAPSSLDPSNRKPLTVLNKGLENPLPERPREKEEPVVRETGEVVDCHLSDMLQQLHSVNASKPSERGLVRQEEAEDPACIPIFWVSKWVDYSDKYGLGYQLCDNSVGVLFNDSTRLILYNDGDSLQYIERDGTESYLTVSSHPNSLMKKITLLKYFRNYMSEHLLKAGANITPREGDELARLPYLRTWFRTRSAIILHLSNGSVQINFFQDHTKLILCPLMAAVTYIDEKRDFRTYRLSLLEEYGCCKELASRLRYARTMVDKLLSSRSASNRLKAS
Regarding `COc1ccc(NC(=O)C2(C)Cc3c(-c4cccc(NC(C)=O)c4)ccnc3O2)cc1` (configuration not stated), the max response, negative = inhibition was 1.6%.

In the case of `CC(C)c1ccc(NC(=S)NNc2ccc(Cl)c(C(=O)O)c2)cc1`, the Potency is 23.8 µM (active).

For `O=C1NC[C@H](CCCCN2CCN(CCc3ccccc3)C(=O)C2=O)N(CC2CCCCC2)C1=O`, the max response, negative = inhibition was -4.62%.

`CC(C)CCN1CCN(Cc2ccc(C(F)(F)F)cc2)CC1CCO` (configuration not stated): the max response, negative = inhibition is 4.35%.

On to `Cc1nc2c(C(=O)NCc3ccc4c(c3)OCO4)c[nH]n2c(=O)c1Cc1ccccc1F`, for which the Potency was 21.2 µM (active).

`CC(C)CCOc1ccc(C(=O)Nc2cc(S(=O)(=O)N3CCOCC3)ccc2N2CCOCC2)cc1`: the max response, negative = inhibition was -15.2%.

Turning to `O=S1(=O)CC(N2CCC(Cc3ccccc3)CC2)CN1Cc1ccccc1` (configuration not stated), the max response, negative = inhibition was -4.73%.

Take `Cc1ccc(CCNC(=O)CN2C(=O)CSc3ccc(S(=O)(=O)N4CCOCC4)cc32)cc1`: the max response, negative = inhibition is -9.68%.

Consider `COCCCn1c(C(=O)NC2CCCCC2)cc2c(=O)n3cccc(C)c3nc21`, for which the max response, negative = inhibition is -6.64%.

Take `CCc1n[nH]c(=S)n1/N=C/c1c[nH]c2ccc(Br)cc12`: the Potency was 33.6 µM (active).

With `CC(C)NC(=O)Nc1ccc2c(c1)C(=O)N([C@H](C)CO)C[C@H](C)[C@@H](CN(C)Cc1ccc(C(F)(F)F)cc1)OCCCC[C@@H](C)O2`, the max response, negative = inhibition is -16.7%.

Consider `CN1OC[C@@H]2CN[C@H](c3ccc(-c4ccccc4)cc3)C[C@@H]21`, for which the max response, negative = inhibition is 5.71%.

`CNC[C@H]1OCc2cnnn2CCCC(=O)N([C@H](C)CO)C[C@@H]1C`: the max response, negative = inhibition is -6.68%.

Turning to `CCOc1ccc(C2/C(=C(/O)c3ccc4c(c3)CC(C)O4)C(=O)C(=O)N2CCCn2ccnc2)cc1` (configuration not stated), the max response, negative = inhibition is -16.9%.

On to `NC(c1csc(NC(=O)Nc2cccc(C(F)(F)F)c2)n1)C1CCCCC1` (configuration not stated), for which the max response, negative = inhibition is -5.95%.

Take `CCCCCCCCN1C(=O)[C@H](CC(=O)NCC23CC4CC(CC(C4)C2)C3)C[C@@]2(C(=O)OC)CCCCC=C12`: the max response, negative = inhibition was -9.18%.

As to `CC1CCN(C(=S)c2ccc(-c3ccc(Cl)cc3Cl)o2)CC1`, the Potency is 21.2 µM (active).

With `C[C@H](CO)N1C[C@H](C)[C@@H](CN(C)S(=O)(=O)c2ccc(F)cc2)OCc2cnnn2CCCC1=O`, the max response, negative = inhibition is -19.3%.

On to `COc1ccccc1C(=O)Nc1ccc(C)c(S(=O)(=O)N2CCCCC2)c1`, for which the max response, negative = inhibition was -5.05%.

Turning to `CC1(C(=O)NS(=O)(=O)c2ccccc2)CCN1C(=O)Cc1ccc(-c2ccccc2)cc1` (configuration not stated), the max response, negative = inhibition is -4.54%.

With `CCOC(=O)c1ccn(S(=O)(=O)c2ccc(C)cc2)c1-c1ccccc1`, the max response, negative = inhibition was -3.65%.

Regarding `CN1CCN(CCCNC(=O)c2ccc(/C=C3\Oc4ccccc4N(Cc4ccc(Cl)cc4)C3=O)cc2)CC1`, the max response, negative = inhibition is -4.87%.

Take `Cc1cc(C)c2nc(-c3cccnc3)cc(C(=O)Nc3ccc(S(=O)(=O)Nc4onc(C)c4C)cc3)c2c1`: the Potency was 42.3 µM (active).

With `COc1cccc(OC)c1C(=O)N1CCN(Cc2ccccc2F)CC1`, the max response, negative = inhibition is -14.6%.

For the compound `CC(=O)c1ccccc1NC(=O)C1CC(=O)N(c2ccc3c(c2)OCCO3)C1` (configuration not stated), the max response, negative = inhibition was 7.84%.

In the case of `COc1ccc(C(=O)c2c(C)c(CCC#N)n3ccccc23)c(OC)c1`, the Potency is 29.9 µM (active).

With `CCOc1ccc(OCC)c(NC(=O)CN(C)S(=O)(=O)c2cccc3nsnc23)c1`, the Potency is 29.9 µM (active).

With `CC1CCC(NC(=O)CN(C)S(=O)(=O)c2ccc3c(c2)c(=O)n(C)c(=O)n3C)CC1` (configuration not stated), the Potency was 18.9 µM (active).

Turning to `N#Cc1c(-c2ccc(F)cc2)nc(-c2ccccc2)[nH]c1=O`, the max response, negative = inhibition was -13.6%.

In the case of `COc1ccc(NC(=O)C(c2ccncc2)n2c(=O)c(-c3cc4ccccc4[nH]3)nc3ccccc32)cc1` (configuration not stated), the max response, negative = inhibition is 12.4%.

`COc1ccc(NC(=O)N(C)C[C@H]2Oc3ncc(C#C[C@@H](C)O)cc3C(=O)N([C@H](C)CO)C[C@H]2C)cc1`: the max response, negative = inhibition is -0.325%.

In the case of `CCn1c(COc2ccc(OC)cc2)nnc1SCC(=O)Nc1cc(OC)ccc1OC`, the max response, negative = inhibition is -3.02%.

In the case of `O=C(COc1ccc(S(=O)(=O)N2CCCC2)cc1[N+](=O)[O-])N1CCCCC1`, the max response, negative = inhibition was 0.94%.

On to `O=C(CSc1nnc(-c2ccccn2)n1-c1ccccc1)Nc1ccc2c(c1)OCO2`, for which the max response, negative = inhibition is -6.44%.

`CCCCN1C(=O)C(CC(=O)NCc2cccs2)CC(C(=O)N2CCCCCC2)=C1C` (configuration not stated): the max response, negative = inhibition was -3.48%.

Turning to `Cc1nnc(SCC(=O)Nc2cccc(N)c2)n1-c1ccccc1`, the Potency is 26.7 µM (active).

For the compound `CCOC(=O)N(C)c1c(CC)nc2c(OCc3ccccc3C(=O)OC)cccn12`, the max response, negative = inhibition was -14.2%.

As for `CC(=O)N1c2ccc(S(=O)(=O)NCCC(=O)N(C)C3CCCCC3)cc2CC1C` (configuration not stated), the Potency was 2.99 µM (active).

Turning to `CC1CCCCC1NC(=O)COc1ccc(C#N)cc1` (configuration not stated), the max response, negative = inhibition is -1.85%.

On to `COc1cc2c(=O)n(C)c3ccccc3c2cc1OC`, for which the max response, negative = inhibition is -8.91%.

For the compound `O=S(=O)(c1cccc(C(F)(F)F)c1)N1c2ccccc2-n2cccc2C1c1cccnc1` (configuration not stated), the max response, negative = inhibition was 4.88%.

As to `COc1ccc(NC(=O)C2(C)Cc3c(-c4ccc(C(N)=O)cc4)ccnc3O2)cc1` (configuration not stated), the max response, negative = inhibition was -13.3%.

In the case of `CCCNC(=O)c1c(Cl)cnn1-c1ccc(C)cc1`, the max response, negative = inhibition is -6.94%.

As for `CC1(C(=O)NS(=O)(=O)c2cccc(OC(F)F)c2)CCN1C(=O)C1CC1` (configuration not stated), the max response, negative = inhibition is 3.22%.

As for `CCOC(=O)Cc1c(C)nc2c(C#N)c(C)nn2c1C`, the Potency was 18.9 µM (active).

For the compound `O=C(Cn1cnc2c(OCc3ccccc3)ncnc21)NCc1nc2ccccc2[nH]1`, the Potency is 21.2 µM (active).

With `C#Cc1ccc(NC(=O)C2(C)CCN2C(=O)Cc2ccc(-c3ccccc3)cc2)cc1` (configuration not stated), the max response, negative = inhibition is 7.1%.

`O=C(Nc1ccc2c(c1)CCC2)c1cccc(S(=O)(=O)Nc2ccccc2Cl)c1`: the max response, negative = inhibition was -7.42%.

Turning to `CC(=O)N1Cc2ccccc2CC1C(=O)O` (configuration not stated), the Potency was 2.67 µM (active).

In the case of `CCCNC(=O)C1(C)CCCN(Cc2cccc(C(F)(F)F)c2)C1` (configuration not stated), the max response, negative = inhibition was -5.05%.

Regarding `O=C(NNc1cc(Cl)ccc1Cl)c1cccnc1Cl`, the max response, negative = inhibition was 7.67%.

Take `CCSc1nc(O)c(C(c2cccc(OC)c2)c2c(O)nc(SCC)[nH]c2=O)c(=O)[nH]1`: the max response, negative = inhibition was -21.7%.

`CC(Sc1nnc(COc2ccccc2)n1-c1ccccc1)C(=O)O` (configuration not stated): the max response, negative = inhibition was -5.44%.

With `CCc1ccc2c(c1)NC(=O)C2(C)Cc1ccc(OC(F)(F)F)cc1` (configuration not stated), the max response, negative = inhibition is -1.5%.

With `Cc1ccc(S(=O)(=O)/N=C(/Nc2ccc3[nH]c(=O)[nH]c3c2)c2ccccc2)cc1`, the max response, negative = inhibition is -15.4%.

Take `O=C(CC[C@H]1O[C@@H](n2ccc(=O)[nH]c2=O)[C@H](O)[C@@H]1O)N[C@H](Cc1ccccc1)C(=O)NCCCN1CCCC1=O`: the max response, negative = inhibition is -13.5%.

In the case of `CCCNC(=O)C1(C)CCCN(Cc2c(C)nn(-c3ccccc3)c2C)C1` (configuration not stated), the max response, negative = inhibition was 2.73%.

Regarding `COc1cccc(OCC(=O)NCCS(=O)(=O)N2CCN(c3ccccc3)CC2)c1`, the max response, negative = inhibition was -0.74%.

As for `Cc1ccc(S(=O)(=O)N2[C@@H](Cc3ccccc3)CO[C@H]2CC(=O)OCc2ccccc2)cc1`, the max response, negative = inhibition was 0.144%.

For the compound `COc1ccc(CNC(=O)COC(=O)C2=Cc3ccccc3OC2)cc1`, the Potency is 13.4 µM (active).

For the compound `O=C(NC1Cc2ccccc2C1)c1cc(COc2cccc(C(F)(F)F)c2)on1`, the max response, negative = inhibition is -5.34%.

Consider `CCc1nnc(SCc2cccc(F)c2)nc1CC`, for which the max response, negative = inhibition was 1.21%.

For the compound `O=c1oc2ccccc2cc1-c1cn(-c2ccccc2)c(=S)[nH]1`, the max response, negative = inhibition was -16.2%.

Turning to `Cc1coc2c(O)cc3c(c12)OC1(N2CCCCC2)C(=O)NCCCC31` (configuration not stated), the Potency was 15 µM (active).

For the compound `CC1(C)Cc2c(sc(NC(=O)C(=O)N3CCOCC3)c2C#N)CO1`, the Potency is 9.47 µM (active).

As for `O=C(CCC(=O)OCc1ccc(Cl)cc1)Nc1ccccc1`, the max response, negative = inhibition is -4.01%.

`O=C(/C=C/[C@H]1O[C@@H](n2ccc(=O)[nH]c2=O)[C@H](O)[C@@H]1O)NCc1ccccn1`: the max response, negative = inhibition is 0.76%.

In the case of `COCCCNC(=O)c1cccc2c(-c3ccc(O)c(OC)c3)coc12`, the max response, negative = inhibition was -12.1%.

`O=C(NCc1cccs1)c1ccc(Br)o1`: the max response, negative = inhibition was -4.89%.

For `O=C(CSc1nc2cccc(F)c2c(=O)n1-c1ccccc1)Nc1ccc2c(c1)CCC2`, the max response, negative = inhibition was -2.85%.

Regarding `CCN1/C(=C/C(=S)Nc2ccccc2)Sc2ccccc21`, the Potency was 21.2 µM (active).

Regarding `CCCCCCNC(=O)O[C@]12C[C@@H](C(=O)OC)[C@@H](C(=O)OC)C[C@@]1(O)CN(S(=O)(=O)c1ccc(C)cc1)C2`, the max response, negative = inhibition is -1.62%.

On to `Cc1ccc(C(=O)NCCc2nnc(SCC(=O)Nc3cccc(C(=O)O)c3)n2C)cc1`, for which the max response, negative = inhibition is 1.64%.

`Cc1ccc(C)c(NC(=S)NNC(=S)Nc2ccc(C(C)C)cc2)c1`: the Potency is 18.9 µM (active).

Consider `CCOC(=O)N1C(=O)C[C@](Sc2ccc(C)cc2)(C(=O)OC)[C@H]1c1ccccc1`, for which the max response, negative = inhibition is -3.98%.

With `C=CCN1CCN(c2ccncc2S(=O)(=O)N2CCN(C)CC2)CC1`, the max response, negative = inhibition is -10.5%.

On to `CCOC(=O)[C@]12CCC=C1N(Cc1cccc3ccccc13)C(=O)[C@H](CC(=O)NCc1cccc(C(F)(F)F)c1)C2`, for which the max response, negative = inhibition is -6.42%.

As for `Cc1sc2ncn(CC(=O)NCCCC(=O)NCc3ccc(F)cc3)c(=O)c2c1C`, the max response, negative = inhibition is -9.91%.

For `COc1ccc(CNC(=O)COC(=O)C(CCSC)N2C(=O)c3ccccc3C2=O)cc1` (configuration not stated), the max response, negative = inhibition was -13.1%.

For the compound `O=C(c1cccs1)N1CCN(Cc2ccc3c(c2)OCO3)CC1`, the max response, negative = inhibition was -0.579%.

With `CC(Sc1nnnn1C1CCCCC1)C(=O)O` (configuration not stated), the Potency is 4.23 µM (active).

On to `CN(C(=O)COC(=O)Cc1ccccc1[N+](=O)[O-])C1CCS(=O)(=O)C1` (configuration not stated), for which the max response, negative = inhibition was 1.07%.

`COC(=O)[C@]12CCCCC=C1N(Cc1ccco1)C(=O)[C@H](CC(=O)NCC1CCCCC1)C2`: the max response, negative = inhibition was -3.48%.

As to `Cc1cc(C)c([N+](=O)[O-])cc1-c1ccc(/C=N/NC(=O)c2nonc2N)o1`, the max response, negative = inhibition is 0.266%.

In the case of `C[C@H]1CN([C@@H](C)CO)C(=O)c2cc(-c3ccccc3F)cnc2O[C@H]1CN(C)C(=O)C1CCOCC1`, the max response, negative = inhibition is -20.8%.

Take `O=C1NC[C@H](CCCCN2C[C@H](Cc3ccccc3)N(Cc3ccccc3)C(=O)C2=O)N(CCc2ccc(O)cc2)C1=O`: the max response, negative = inhibition is 3.35%.

Take `Cc1onc(C(=O)NN)c1C(=O)N1CCN(C(c2ccccc2)c2ccccc2)CC1`: the max response, negative = inhibition was 1.96%.

As to `CCOc1ccc(CCN2C(=O)C(=O)N([C@@H](Cc3ccc(O)cc3)CN3CCC[C@H]3CN3C(=O)C(=O)NC[C@@H]3CC(C)C)C[C@@H]2Cc2ccccc2)cc1`, the max response, negative = inhibition is -15%.

Take `Cc1ccc(CNC(=O)c2cccnc2Cl)cc1`: the max response, negative = inhibition is -17.3%.

Turning to `CCCn1c(C)cc(C(=O)COC(=O)c2c(C)nn(-c3ccccc3)c2C)c1C`, the max response, negative = inhibition is 0.347%.

On to `O=C1NC[C@H](CCCCN2C[C@H](Cc3ccc(O)cc3)N(CC3CCCCC3)C(=O)C2=O)N(CCc2ccccc2)C1=O`, for which the max response, negative = inhibition is -5.25%.

As for `Cn1c(Cn2nnc3ccccc32)nnc1SCC(=O)c1ccccc1F`, the max response, negative = inhibition is -9.05%.
